According to PubChem BioAssay (Tox21):
Unmarked numbers belong to inactive results. Records with an inconclusive call do not appear. Entries that show only a call come without a potency. Calls of active or inactive are those of the source. Unless noted, calls follow the shape of the dose curve; as a rule, active = well fitted curve in the direction sought with a large enough effect in the repeat runs; inconclusive = weak or mixed curves; inactive = no such curve, though single readings can be large; an effect the other way counts as inactive or inconclusive.

Experiments:
[1] = qHTS assay to identify small molecule agonists of the hypoxia (HIF-1) signaling pathway (AID 1224846; active = well fitted activation curve with a large enough effect in the signal ratio in the repeat runs, not every such curve was filed as active; the % refers to the signal ratio)
Method in brief: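 Reporter induction in HRE-bla ME-180 cells is taken as agonism: cells sit 5 hrs after plating, receive compounds or DMSO only, incubate 17 hrs at 37C under 5% CO2, and are loaded with CCF4-AM for beta-lactamase FRET measurement.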

[2] = qHTS assay to identify small molecule agonists of H2AX - cell viability counter screen (AID 1224847; calls by dose curve; also: top concentration of the series differs between compounds; nearly all actives have a fitted effect of over 30% in size)
Method in brief: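 Compounds tested at 15 concentrations were incubated 3 hr at 37C with wild-type CHO-K1 cells; cellular ATP-based luminescence (CellTiter-Glo) indicated viability.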

[3] = qHTS RealTime-Glo MT Cell Viability Assay in HEK293 cells - 32 hour (AID 1224868); also: nearly all actives have a fitted effect of over 50% in size; also: potency is read from the fitted curve at half-maximal effect; as to activity change, negative = cytotoxic: top concentration of the series differs between compounds
Method in brief: (§1)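 Nonlytic real-time viability readout: viable cells convert prosubstrate to NanoLuc substrate, giving luminescence proportional to live cell number. HEK293, 600 cells/well, compound added after 5 h, continuous culture at 37 C.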

[4] = A CellTox Green Cytotoxicity Assay to monitor cytotoxicity in HEK293 cells - 0 hour (AID 1224869); also: nearly all actives have a fitted effect of over 50% in size
Method in brief: (§2)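 Tox21 screen in HEK293: membrane-impermeant cyanine dye fluoresces on binding dead-cell DNA; compound pinned 5 h post-seeding, plates held at 37 C, signal read repeatedly through 40 h.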

[5] = qHTS RealTime-Glo MT Cell Viability Assay in HepG2 cells - 40 hour (AID 1224870); also: nearly all actives have a fitted effect of over 50% in size; also: potency is read from the fitted curve at half-maximal effect
Method in brief: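 HepG2 cells mixed with RealTime-Glo MT reagents (NanoLuc plus cell-permeant prosubstrate) were seeded at 600 cells/well, incubated 5 h at 37 C/5% CO2, then pinned with compounds in DMSO; nonlytic luminescence tracked viability during 40 h treatment.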

[6] = A CellTox Green Cytotoxicity Assay to monitor cytotoxicity in HEK293 cells - 40 hour (AID 1224871); also: nearly all actives have a fitted effect of over 45% in size
Method in brief: as §2

[7] = qHTS RealTime-Glo MT Cell Viability Assay in HEK293 cells - 16 hour (AID 1224872); also: top concentration of the series differs between compounds; nearly all actives have a fitted effect of over 50% in size
Method in brief: as §1

[8] = qHTS RealTime-Glo MT Cell Viability Assay in HepG2 cells - 24 hour (AID 1224867); also: nearly all actives have a fitted effect of over 50% in size
Method in brief: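 Luminescence read-out: viable HepG2 cells reduce a prosubstrate to a NanoLuc substrate, giving a signal proportional to live cell number. Reads taken at 0, 8, 16, 24, 32 and 40 h of compound exposure at 37 C.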

[9] = qHTS assay to identify small molecule antagonists of the estrogen related receptor (ERR) signaling pathway from Tox21 library (AID 1224848); also: nearly all actives have a fitted effect of over 50% in size
Method in brief: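 First, 2,000 ERR cells per well were plated and held 6 h at 37 C/5% CO2. Next, compounds in DMSO were pinned in and left 18 h at 37 C. Finally, ONE-Glo was added and luminescence read after 30 min at room temperature.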

[10] = qHTS assay to identify small molecule agonists of the estrogen related receptor (ERR) signaling pathway from Tox21 library (AID 1224849; calls by dose curve; also: nearly all actives have a fitted effect of over 15% in size)
Method in brief: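 Tox21 compounds tested for ERR agonism in an NTP reporter cell line: 18 h treatment at 37 C, then ONE-Glo luminescence.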

For `[K+]`, the outcome [1] was “inactive”, the outcome [2] was “inactive” and the Potency [3] was “inactive”. The outcome [4] was “inactive”, the Potency [5] was 34.7 µM (active) and the Potency [6] was “inactive”. The Potency [7] was “inactive”.
With `CCCC(=O)O[C@]1(C(=O)CC)CC[C@H]2[C@@H]3CCC4=CC(=O)CC[C@]4(C)[C@H]3[C@@H](O)C[C@@]21C` the outcome [1] was “inactive”, the outcome [2] was “inactive” and the outcome [8] was “inactive”. For the same molecule, the outcome [4] was “inactive”, the Potency [5] was “inactive” and the Potency [6] was “inactive”. The Potency [7] was “inactive”.
With `CC(C)(C)c1ccc(-c2ccc(C(C)(C)C)cc2)cc1` the outcome [2] was “inactive”, the Potency [9] was “inactive” and the outcome [10] was “inactive”. The outcome [8] was “inactive”, the Potency [3] was “inactive” and the outcome [4] was “inactive”. The Potency [5] was “inactive”, the Potency [6] was “inactive” and the Potency [7] was “inactive”.
For `CCCCCCC#CC(=O)OC`, the outcome [2] was “inactive”, the Potency [9] was “inactive” and the outcome [10] was “inactive”. The outcome [8] was “inactive”, the Potency [3] was “inactive” and the outcome [4] was “inactive”. For the same molecule, the Potency [5] was “inactive”, the Potency [6] was “inactive” and the Potency [7] was “inactive”.
For `CO[C@@]1(NC(=O)C(C(=O)O)c2ccc(O)cc2)C(=O)N2C(C(=O)O)=C(CSc3nnnn3C)CO[C@@H]21` (stereo partly drawn), the outcome [2] was “inactive”, the Potency [9] was “inactive” and the outcome [10] was “inactive”. The outcome [8] was “inactive”, the Potency [3] was “inactive” and the outcome [4] was “inactive”. For the same molecule, the Potency [5] was “inactive”, the Potency [6] was “inactive” and the Potency [7] was “inactive”.
For `CN(C)CCCN(C)CCCN(C)C`, the outcome [2] was “inactive”, the outcome [8] was “inactive” and the Potency [3] was “inactive”. The outcome [4] was “inactive”, the Potency [5] was “inactive” and the Potency [6] was “inactive”. The Potency [7] was “inactive”.
`CC(C)C[C@@H](N)C(=O)O` showed an activity change, negative = cytotoxicity [2] of -4.41% [at 31.6 µM], an activity, negative = inhibition [9] of 12.8% [at 19 µM] and an activity change, positive = activation [10] of 7.21% [at 19 µM]. It also gave an activity change, negative = cytotoxicity [8] of 3.14% [at 15.8 µM], an activity change, negative = cytotoxic [3] of 5.13% [at 15.8 µM] and a cytotoxicity [4] of -0.288% [at 15.8 µM]. The activity change, negative = cytotoxic [5] was 2.01% [at 15.8 µM], the cytotoxicity increase [6] was -2.15% [at 15.8 µM] and the activity change, negative = cytotoxicity [7] was 5.2% [at 15.8 µM].
In the case of `CCN[C@H]1C[C@H](C)S(=O)(=O)c2sc(S(N)(=O)=O)cc21`, the outcome [2] was “inactive”, the outcome [8] was “inactive” and the Potency [3] was “inactive”. The outcome [4] was “inactive”, the Potency [5] was “inactive” and the Potency [6] was “inactive”. For the same molecule, the Potency [7] was “inactive”.
With `O=S(=O)(O)c1cccc2ccccc12` the outcome [2] was “inactive”, the Potency [9] was “inactive” and the outcome [10] was “inactive”. For the same molecule, the outcome [8] was “inactive”, the Potency [3] was “inactive” and the outcome [4] was “inactive”. For the same molecule, the Potency [5] was “inactive”, the Potency [6] was “inactive” and the Potency [7] was “inactive”.
In the case of `CO/N=C(\C(=O)N[C@@H]1C(=O)N2C(C(=O)O)=C(CSc3nc(=O)c(O)nn3C)CS[C@H]12)c1csc(N)n1`, the outcome [2] was “inactive”, the Potency [9] was “inactive” and the outcome [10] was “inactive”. The outcome [8] was “inactive”, the Potency [3] was “inactive” and the outcome [4] was “inactive”. The Potency [5] was “inactive”, the Potency [6] was “inactive” and the Potency [7] was “inactive”.
In the case of `Cc1ccc(C(=O)c2ccc(CC(=O)O)n2C)cc1`, the outcome [2] was “inactive”, the Potency [9] was “inactive” and the outcome [10] was “inactive”. For the same molecule, the outcome [8] was “inactive”, the Potency [3] was “inactive” and the outcome [4] was “inactive”. The Potency [5] was “inactive”, the Potency [6] was “inactive” and the Potency [7] was “inactive”.
For `CCCCCCC1CCC(=O)O1` (stereo not drawn), the outcome [2] was “inactive”, the Potency [9] was “inactive” and the outcome [10] was “inactive”. The outcome [8] was “inactive”, the Potency [3] was “inactive” and the Potency [5] was “inactive”. For the same molecule, the Potency [6] was “inactive” and the Potency [7] was “inactive”.
Work on `NC(N)=NCCN1CCCCCCC1` yielded an activity change, negative = cytotoxicity [2] of 0.639% [at 0.582 µM], an activity, negative = inhibition [9] of 12.8% [at 0.349 µM] and an activity change, positive = activation [10] of 7.2% [at 0.349 µM]. It also gave an activity change, negative = cytotoxicity [8] of 0.287% [at 0.29 µM], an activity change, negative = cytotoxic [3] of -3.18% [at 0.29 µM] and a cytotoxicity [4] of 4.87% [at 0.29 µM]. For the same molecule, the activity change, negative = cytotoxic [5] was 0.511% [at 0.29 µM], the cytotoxicity increase [6] was 1.15% [at 0.29 µM] and the activity change, negative = cytotoxicity [7] was -1.96% [at 0.29 µM].
For `C[N+]12CCC(CC1)C(OC(=O)C(O)(c1ccccc1)c1ccccc1)C2` (stereo not drawn), the outcome [2] was “inactive”, the Potency [9] was “inactive” and the outcome [10] was “inactive”. The outcome [8] was “inactive”, the Potency [3] was “inactive” and the Potency [5] was “inactive”. For the same molecule, the Potency [6] was “inactive” and the Potency [7] was “inactive”.
With `COC(=O)C1=C(C)NC(C)=C(C(=O)OC(C)C)C1c1cccc2nonc12` (stereo not drawn) the outcome [2] was “inactive”, the outcome [10] was “inactive” and the Potency [3] was 19 µM (active). The outcome [4] was “inactive” and the Potency [6] was “inactive”.
For `NS(=O)(=O)Cc1noc2ccccc12`, the outcome [2] was “inactive”, the Potency [9] was “inactive” and the outcome [10] was “inactive”. The outcome [8] was “inactive”, the Potency [3] was “inactive” and the outcome [4] was “inactive”. For the same molecule, the Potency [5] was “inactive”, the Potency [6] was “inactive” and the Potency [7] was “inactive”.
For `CC1=CCC(O)(C(C)C)CC1` (stereo not drawn), the outcome [2] was “inactive”, the outcome [8] was “inactive” and the Potency [3] was “inactive”. The outcome [4] was “inactive”, the Potency [5] was “inactive” and the Potency [6] was “inactive”. The Potency [7] was “inactive”.
For `CN(C)C(=O)Oc1cccc([N+](C)(C)C)c1`, the outcome [2] was “inactive”, the outcome [8] was “inactive” and the Potency [3] was “inactive”. The outcome [4] was “inactive”, the Potency [5] was “inactive” and the Potency [6] was “inactive”. For the same molecule, the Potency [7] was “inactive”.
With `CN(C)C(=O)Oc1ccc[n+](C)c1` the outcome [2] was “inactive”, the Potency [9] was “inactive” and the outcome [10] was “inactive”. For the same molecule, the outcome [8] was “inactive”, the Potency [3] was “inactive” and the outcome [4] was “inactive”. For the same molecule, the Potency [5] was “inactive”, the Potency [6] was “inactive” and the Potency [7] was “inactive”.
With `C[N+]1(C)CCCC(OC(=O)C(O)(c2ccccc2)c2ccccc2)C1` (stereo not drawn) the outcome [2] was “inactive”, the Potency [9] was “inactive” and the outcome [10] was “inactive”. The outcome [8] was “inactive”, the Potency [3] was “inactive” and the Potency [5] was “inactive”. The Potency [6] was “inactive” and the Potency [7] was “inactive”.
For `C=CC(=O)OCCCl`, the outcome [2] was “inactive”, the outcome [8] was “inactive” and the Potency [3] was “inactive”. For the same molecule, the outcome [4] was “inactive”, the Potency [5] was “inactive” and the Potency [6] was “inactive”. The Potency [7] was “inactive”.
In the case of `Cc1ccnc(NS(=O)(=O)c2ccc(N)cc2)n1`, the outcome [2] was “inactive”, the Potency [9] was “inactive” and the outcome [10] was “inactive”. For the same molecule, the outcome [8] was “inactive”, the Potency [3] was “inactive” and the outcome [4] was “inactive”. For the same molecule, the Potency [5] was “inactive”, the Potency [6] was “inactive” and the Potency [7] was “inactive”.
With `CCOC(=O)COC(=O)c1ccccc1C(=O)OCC` the outcome [2] was “inactive”, the Potency [9] was “inactive” and the outcome [10] was “inactive”. For the same molecule, the outcome [8] was “inactive”, the Potency [3] was “inactive” and the outcome [4] was “inactive”. The Potency [5] was “inactive”, the Potency [6] was “inactive” and the Potency [7] was “inactive”.
With `Cc1ccc(-c2ccccc2C#N)cc1` the outcome [2] was “inactive”, the outcome [8] was “inactive” and the Potency [3] was “inactive”. The outcome [4] was “inactive”, the Potency [5] was “inactive” and the Potency [6] was “inactive”. For the same molecule, the Potency [7] was “inactive”.
